± gives the standard deviation of the averaged measurements.
tested on: HT-1080; assay: relative cell viability with RSL3 co-treatment (fraction of control); higher = stronger protection from RSL3-induced ferroptosis (higher viability); conditions: 10 µM
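Also: viability read as CCK-8 absorbance at 450 nm in cells co-exposed to the GPX4 inhibitor RSL3, relative to a 0.01% DMSO vehicle control.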

Compound	relative cell viability
C[C@@]1(C(=O)Nc2ccc(F)nc2)CCCN1c1nc(Nc2cc(C3CC3)n[nH]2)c2cccn2n1	0.483 ± 0.05
COc1cc(N2CCC(N(C)C)CC2)ccc1Nc1ncc(Cl)c(Nc2ccccc2P(C)(C)=O)n1	0.36 ± 0.082
CCN(CC)CCCC(C)Nc1nc(C)cc(Nc2ccc3nc(C)cc(N)c3c2)n1 (stereo not drawn)	0.583 ± 0.15
